Experimental findings from ChEMBL document CHEMBL1961873, “Compounds: GSK PKIS; Assays: Nanosyn kinase panel” (2012) are described below.

In assay [1] the target is Casein kinase I isoform gamma-2 (Homo sapiens) (UniProt P78368). Conditions: at 1 µM.
Assay [2] addresses Casein kinase I isoform gamma-3 (Homo sapiens) (UniProt Q9Y6M4). Conditions: at 0.1 µM.
For assay [3] the target is unchanged. The settings on record: at 1 µM.
Assay [4] has as its target Cyclin-dependent kinase 1 (Homo sapiens) (UniProt P06493). The settings on record: at 0.1 µM.
Assay [5] has the same target. The settings on record: at 1 µM.
For assay [6], the target named is Cyclin-dependent kinase 2 (Homo sapiens) (UniProt P24941). Conditions: at 0.1 µM.
The target is the same in assay [7]. The settings on record: at 1 µM.
Assay [8] has the same target. The settings on record: at 0.1 µM. This is another data set of the same source.
For assay [9] the target is unchanged. The settings on record: at 1 µM. This is another data set of the same source.
Assay [10] addresses T1, CDK3/Cyclin E (Homo sapiens) (UniProt P24864+Q00526). The settings on record: at 0.1 µM.
The target of assay [11] is T1, CDK3/Cyclin E (Homo sapiens). The settings on record: at 1 µM.
Assay [12] addresses Cyclin-dependent kinase 4 (Homo sapiens) (UniProt P11802). Conditions: at 0.1 µM.
Assay [13] shares this target. The settings on record: at 1 µM.
Assay [14] concerns the target Cyclin-dependent kinase 5 (Homo sapiens) (UniProt Q00535). Conditions: at 0.1 µM.
Assay [15] has the same target. The settings on record: at 1 µM.
The target of assay [16] is Cyclin-dependent kinase 6 (Homo sapiens) (UniProt Q00534). Conditions: at 0.1 µM.
Cyclin-dependent kinase 6 (Homo sapiens), sequence (Q00534 whole entry): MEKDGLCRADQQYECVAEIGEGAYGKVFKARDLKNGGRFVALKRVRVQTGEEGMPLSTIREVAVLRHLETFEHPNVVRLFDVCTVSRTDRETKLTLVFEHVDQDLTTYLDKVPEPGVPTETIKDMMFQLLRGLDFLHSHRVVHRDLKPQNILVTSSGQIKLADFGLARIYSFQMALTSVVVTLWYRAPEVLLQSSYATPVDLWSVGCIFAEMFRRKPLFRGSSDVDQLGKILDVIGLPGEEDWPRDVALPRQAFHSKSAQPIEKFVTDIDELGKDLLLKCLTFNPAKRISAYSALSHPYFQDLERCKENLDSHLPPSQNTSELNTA
For assay [17] the target is unchanged. Conditions: at 1 µM.
The target of assay [18] is Dual specificity protein kinase CLK2 (Homo sapiens) (UniProt P49760). The settings on record: at 0.1 µM.
Dual specificity protein kinase CLK2 (Homo sapiens), sequence (P49760 whole entry, looked up): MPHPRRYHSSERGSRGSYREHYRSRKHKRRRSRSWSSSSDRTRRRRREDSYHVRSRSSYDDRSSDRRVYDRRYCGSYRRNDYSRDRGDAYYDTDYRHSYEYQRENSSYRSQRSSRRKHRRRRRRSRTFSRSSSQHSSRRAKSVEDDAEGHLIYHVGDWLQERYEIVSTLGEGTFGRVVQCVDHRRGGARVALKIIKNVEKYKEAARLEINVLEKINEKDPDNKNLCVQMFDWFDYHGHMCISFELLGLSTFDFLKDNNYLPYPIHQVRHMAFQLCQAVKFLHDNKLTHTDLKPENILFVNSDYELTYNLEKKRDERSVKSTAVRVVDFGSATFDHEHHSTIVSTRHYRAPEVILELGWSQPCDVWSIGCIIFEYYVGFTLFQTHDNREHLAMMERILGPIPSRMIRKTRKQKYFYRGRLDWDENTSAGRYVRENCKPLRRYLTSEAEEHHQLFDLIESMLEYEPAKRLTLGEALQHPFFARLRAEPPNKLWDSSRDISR
The target is the same in assay [19]. Conditions: at 1 µM.
Assay [20] addresses Dual specificity protein kinase CLK3 (Homo sapiens) (UniProt P49761). Conditions: at 0.1 µM.

What is called inhibition is the drop in the measured response relative to a control, in per cent.

Molecules are shown by their SMILES.

Casein kinase I isoform gamma-2 (Homo sapiens), sequence (P78368 whole entry, looked up, canonical isoform): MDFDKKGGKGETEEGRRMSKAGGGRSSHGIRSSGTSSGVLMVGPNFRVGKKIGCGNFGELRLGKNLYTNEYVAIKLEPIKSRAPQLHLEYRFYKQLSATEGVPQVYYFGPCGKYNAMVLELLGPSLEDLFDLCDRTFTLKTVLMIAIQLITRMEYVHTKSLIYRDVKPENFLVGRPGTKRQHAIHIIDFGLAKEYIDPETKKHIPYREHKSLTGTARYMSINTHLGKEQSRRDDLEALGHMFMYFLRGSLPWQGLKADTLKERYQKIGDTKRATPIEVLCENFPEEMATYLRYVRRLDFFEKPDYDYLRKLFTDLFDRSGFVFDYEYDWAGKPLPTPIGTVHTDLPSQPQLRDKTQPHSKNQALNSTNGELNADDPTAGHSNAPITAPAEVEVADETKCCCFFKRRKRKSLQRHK
Cyclin-dependent kinase 5 (Homo sapiens), sequence (Q00535 whole entry, looked up): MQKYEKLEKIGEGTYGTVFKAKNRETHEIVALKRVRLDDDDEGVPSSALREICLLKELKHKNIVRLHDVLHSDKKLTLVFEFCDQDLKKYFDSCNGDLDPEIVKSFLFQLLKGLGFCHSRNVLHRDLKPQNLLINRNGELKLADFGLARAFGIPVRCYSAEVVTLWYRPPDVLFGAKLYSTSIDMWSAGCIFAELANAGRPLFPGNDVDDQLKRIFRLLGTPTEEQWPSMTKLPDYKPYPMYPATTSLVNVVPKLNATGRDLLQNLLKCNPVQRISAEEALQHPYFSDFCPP
T1 sequence (P24864 whole entry, looked up): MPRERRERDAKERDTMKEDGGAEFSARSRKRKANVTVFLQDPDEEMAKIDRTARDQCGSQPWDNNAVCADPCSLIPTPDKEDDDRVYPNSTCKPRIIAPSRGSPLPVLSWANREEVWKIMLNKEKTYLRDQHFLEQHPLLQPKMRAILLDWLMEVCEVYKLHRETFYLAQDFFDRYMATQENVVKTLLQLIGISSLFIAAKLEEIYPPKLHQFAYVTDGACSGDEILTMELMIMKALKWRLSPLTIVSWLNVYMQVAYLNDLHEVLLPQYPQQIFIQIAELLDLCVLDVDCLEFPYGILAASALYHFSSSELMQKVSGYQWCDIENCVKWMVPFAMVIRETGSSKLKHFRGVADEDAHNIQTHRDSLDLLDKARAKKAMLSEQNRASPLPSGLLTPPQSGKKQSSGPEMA
T1 sequence (Q00526 whole entry, looked up): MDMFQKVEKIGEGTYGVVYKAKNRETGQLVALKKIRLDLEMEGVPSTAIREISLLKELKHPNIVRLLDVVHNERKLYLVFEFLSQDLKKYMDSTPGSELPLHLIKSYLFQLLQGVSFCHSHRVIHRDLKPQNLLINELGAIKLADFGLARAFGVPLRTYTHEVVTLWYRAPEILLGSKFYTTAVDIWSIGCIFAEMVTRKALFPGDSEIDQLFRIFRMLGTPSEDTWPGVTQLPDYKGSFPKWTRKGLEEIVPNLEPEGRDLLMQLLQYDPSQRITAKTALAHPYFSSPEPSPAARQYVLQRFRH
Dual specificity protein kinase CLK3 (Homo sapiens), sequence (P49761 whole entry, looked up): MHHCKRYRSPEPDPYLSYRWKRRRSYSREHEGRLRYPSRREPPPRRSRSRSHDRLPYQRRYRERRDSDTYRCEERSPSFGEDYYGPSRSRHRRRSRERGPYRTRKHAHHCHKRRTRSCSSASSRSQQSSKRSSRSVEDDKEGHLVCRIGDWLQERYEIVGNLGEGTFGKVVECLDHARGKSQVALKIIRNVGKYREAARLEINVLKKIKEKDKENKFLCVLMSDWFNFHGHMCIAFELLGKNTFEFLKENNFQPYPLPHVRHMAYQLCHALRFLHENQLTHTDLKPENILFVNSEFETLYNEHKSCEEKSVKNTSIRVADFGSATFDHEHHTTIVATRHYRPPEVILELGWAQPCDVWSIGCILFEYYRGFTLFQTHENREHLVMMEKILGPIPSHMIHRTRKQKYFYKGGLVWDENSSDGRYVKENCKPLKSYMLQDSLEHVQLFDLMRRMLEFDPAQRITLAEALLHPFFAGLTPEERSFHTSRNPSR
Cyclin-dependent kinase 4 (Homo sapiens), sequence (P11802 whole entry): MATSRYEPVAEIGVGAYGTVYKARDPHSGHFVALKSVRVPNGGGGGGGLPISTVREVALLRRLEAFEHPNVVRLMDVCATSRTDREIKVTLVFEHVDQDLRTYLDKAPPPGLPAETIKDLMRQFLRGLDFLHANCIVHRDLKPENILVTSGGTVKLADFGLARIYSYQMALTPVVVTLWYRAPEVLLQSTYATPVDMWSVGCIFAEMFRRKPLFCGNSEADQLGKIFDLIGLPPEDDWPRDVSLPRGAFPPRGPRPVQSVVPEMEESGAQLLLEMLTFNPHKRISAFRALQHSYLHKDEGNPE
Casein kinase I isoform gamma-3 (Homo sapiens), sequence (Q9Y6M4 whole entry, looked up, canonical isoform): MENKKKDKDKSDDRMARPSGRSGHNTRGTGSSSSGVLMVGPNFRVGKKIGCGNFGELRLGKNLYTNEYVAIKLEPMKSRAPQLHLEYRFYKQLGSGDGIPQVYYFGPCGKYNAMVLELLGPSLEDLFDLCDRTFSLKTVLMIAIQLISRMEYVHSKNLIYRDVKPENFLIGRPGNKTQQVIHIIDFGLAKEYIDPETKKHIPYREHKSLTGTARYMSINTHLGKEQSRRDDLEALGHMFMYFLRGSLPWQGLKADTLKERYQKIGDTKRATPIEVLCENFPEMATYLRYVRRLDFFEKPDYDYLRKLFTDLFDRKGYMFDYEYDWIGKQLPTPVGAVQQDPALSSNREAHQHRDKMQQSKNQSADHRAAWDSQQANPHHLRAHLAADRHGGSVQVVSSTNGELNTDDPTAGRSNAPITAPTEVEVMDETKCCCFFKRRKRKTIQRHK
Cyclin-dependent kinase 1 (Homo sapiens), sequence (P06493 whole entry, looked up): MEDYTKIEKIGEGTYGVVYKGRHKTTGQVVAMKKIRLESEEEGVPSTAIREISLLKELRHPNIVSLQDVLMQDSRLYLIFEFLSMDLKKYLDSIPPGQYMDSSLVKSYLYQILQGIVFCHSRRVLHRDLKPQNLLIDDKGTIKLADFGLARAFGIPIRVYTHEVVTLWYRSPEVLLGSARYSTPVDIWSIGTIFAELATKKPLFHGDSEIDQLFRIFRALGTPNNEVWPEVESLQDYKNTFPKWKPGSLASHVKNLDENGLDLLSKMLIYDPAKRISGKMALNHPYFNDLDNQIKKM

For the molecule `CN(C)c1cc2c(Nc3ccc4c(cnn4Cc4ccccc4)c3)ncnc2cn1`, the inhibition stood at 2.69% in assay [1]; 1.93% in assay [2]; 2.19% in assay [3]; 0.49% in assay [4]; 1.95% in assay [5]; 1.76% in assay [6]. Also, the inhibition was 4.21% in assay [7]; 2.18% in assay [8]; 3.51% in assay [9]; 0.35% in assay [10]; -0.2% in assay [11]; 2.4% in [12]. In addition, the inhibition in assay [13] is 4.36%; in assay [14] it was 0.57%; in assay [15] it was 1.24%; in assay [16], -3.6%; in [17], -0.22%; in assay [18] it was 0.87%. Further, the inhibition in assay [19] is -0.06%; in assay [20] it was 0.92%.
On to `Cc1cc(O)cc(C)c1/C=C/c1cncc(C(=O)N(C)C)c1`, for which the inhibition in [1] was 3.24%; in assay [2] it was 0.86%; in assay [3], -0.84%; in assay [4] it was 1.02%; in [5], 5.98%; in assay [6], 2.51%. The inhibition was 0.67% in [7]; 1.36% in assay [8]; 4.91% in assay [9]; 1.4% in assay [10]; 0.31% in assay [11]; 2.02% in assay [12]. The inhibition in assay [13] is 5.17%; in assay [14] it was 1.19%; in assay [15] it was 4.55%; in [16], -1.04%; in assay [17], 3.9%; in [18], 2.35%. Further, the inhibition in [19] is 2.69%; in [20], -0.01%.
With `OCc1ccc(-c2nc(-c3ccccn3)c(-c3ccc4c(c3)OCO4)[nH]2)cc1`, the inhibition was determined as 4.06% in [1]; 3.67% in assay [2]; 4.78% in [3]; 0.21% in assay [4]; 1.4% in assay [5]; 1.49% in assay [6]. Also, the inhibition in assay [7] was -2.92%; in assay [8] it was 3.56%; in [9] it was 4.52%; in assay [10] it was 1.69%; in assay [11] it was 1.76%; in assay [12], 2.89%. Further, the inhibition was 3.75% in assay [13]; 0.69% in assay [14]; 1.21% in [15]; -1% in [16]; 2.55% in assay [17]; 1.74% in assay [18]. For the same molecule, the inhibition is 4.27% in assay [19] and 1.94% in assay [20].
On to `COC(=O)c1ccc2c(c1)C(=Cc1cc(Br)c(O)c(Br)c1)C(=O)N2`, for which the inhibition in assay [1] amounted to 6.12%; in [2] it was 3.75%; in assay [3], 5.04%; in assay [4] it was 1.54%; in assay [5], 2.24%; in assay [6], 8.07%. Also, the inhibition in assay [7] was 7.32%; in [8], 2.47%; in assay [9], 4.31%; in assay [10], -5.06%; in [11] it was -1.48%; in assay [12] it was 3.47%. In addition, the inhibition in [13] was 4.69%; in [14], 1.03%; in [15] it was 2.5%; in assay [16], -4.09%; in [17], -4.12%; in assay [18], 8.63%. Besides, the inhibition was determined as 50.1% in assay [19] and 0.44% in assay [20].
As to `Cc1ccc2c(-c3ccnc(Nc4ccc5c(c4)OCCO5)n3)c(-c3ccc(C(F)(F)F)cc3)nn2n1`, the inhibition in [1] was 1.66%; in assay [2] it was 1.42%; in assay [3] it was 1.29%; in assay [4] it was 1.21%; in [5], 2.01%; in assay [6], -0.16%. Besides, the inhibition in assay [7] is 2.09%; in [8] it was 0.31%; in assay [9], 1.68%; in [10], -0.58%; in assay [11], -3.94%; in assay [12], 0.65%. The inhibition in [13] was 1.74%; in assay [14], 0.21%; in assay [15], 1.41%; in assay [16], -0.74%; in assay [17], -1.75%; in assay [18] it was 1.25%. Further, the results for the inhibition in [19] and in [20] were -0.4% and 1.41%, respectively.
For the molecule `NC(=O)c1cccc(Nc2nccc(Nc3cccc(F)c3)n2)c1`, the inhibition in assay [1] is 1.73%; in [2] it was 0.99%; in assay [3], 0.09%; in [4], 1.24%; in assay [5], 3.33%; in assay [6], 2.07%. In addition, the inhibition was 4.6% in [7]; 0.92% in assay [8]; 5.16% in assay [9]; 0.62% in assay [10]; 3.01% in assay [11]; 0.31% in assay [12]. Moreover, the inhibition in [13] was 2.2%; in assay [14], 0.58%; in assay [15], 3.99%; in [16], -1.89%; in assay [17] it was 0.33%; in [18], 0.31%. Further, the inhibition in assay [19] was 5.73%; in [20], -0.43%.
With `NC(=O)c1sc(-n2cnc3ccccc32)cc1OCc1ccccc1Br`, the inhibition in [1] came out at 5.04%; in assay [2], 2.52%; in assay [3] it was 3.56%; in assay [4] it was 4.32%; in [5], 6.19%; in assay [6], 7.43%. Besides, the inhibition in assay [7] was 5.68%; in assay [8], 4.88%; in assay [9] it was 8.08%; in [10] it was -2.25%; in assay [11] it was 0.26%; in assay [12] it was 6.61%. The inhibition in assay [13] is 8.04%; in [14] it was 3.59%; in assay [15] it was 8.58%; in assay [16], -3.6%; in assay [17], -1.95%; in assay [18], 1.89%. Moreover, the figures for the inhibition in assay [19] and in [20] were 5.2% and 0.83%, respectively.
In the case of `[O-][S+]1CCN(Cc2ccc(-c3ccc4ncnc(Nc5ccc(OCc6ccccc6)c(Cl)c5)c4c3)o2)CC1`, the inhibition came out at 1.66% in [1]; 0.73% in [2]; 4.22% in assay [3]; 1.22% in assay [4]; 1.4% in assay [5]; 2.81% in assay [6]. Besides, the inhibition in assay [7] was 2.09%; in [8], 0.43%; in assay [9], 1.73%; in assay [10], -1.53%; in assay [11], -1.44%; in assay [12] it was 0.13%. The inhibition was 3.22% in [13]; 0.19% in [14]; 0.51% in assay [15]; -0.89% in [16]; 0.14% in [17]; -0.72% in assay [18]. For the same molecule, the inhibition in assay [19] is 0.49%; in assay [20] it was 0.43%.
For `COc1cc(/C=N/Nc2ncnc3c2cnn3C(C)C)ccc1O`, the inhibition in [1] amounted to 0.8%; in assay [2], 1.47%; in assay [3] it was 2.79%; in assay [4], 11.8%; in assay [5], 47.9%; in assay [6], 7.48%. For the same molecule, the inhibition in [7] amounted to 46.5%; in [8], 6.02%; in assay [9] it was 32.4%; in assay [10], 6.53%; in [11] it was 27.6%; in assay [12], 3.37%. In addition, the inhibition in assay [13] is 18.7%; in [14], 10.4%; in [15], 46.2%; in assay [16] it was -4.82%; in assay [17] it was 9.96%; in [18], 3.4%. In addition, the inhibition was 23.2% in assay [19] and 5.21% in [20].
For the molecule `NS(=O)(=O)c1ccc(-c2cc3ccncc3cc2OCc2ccccc2)cc1`, the inhibition in [1] is 3.43%; in assay [2], 1.53%; in assay [3], 4.76%; in assay [4], -0.03%; in [5], 0.11%; in assay [6], 1.51%. Further, the inhibition in [7] is 2.11%; in assay [8] it was 1.41%; in assay [9], 1.57%; in [10] it was 4.12%; in [11] it was -0.11%; in [12] it was 2.12%. Moreover, the inhibition was 0.84% in [13]; -0.11% in assay [14]; -1.18% in assay [15]; 3.37% in assay [16]; 2.89% in [17]; 0.98% in assay [18]. In addition, the inhibition in assay [19] stood at 2.04%; in assay [20], 1.44%.
For `NS(=O)(=O)c1ccc(N/N=C2\C(=O)Nc3ccc(Cl)cc32)cc1`, the inhibition in assay [1] amounted to 3.33%; in assay [2], 1.35%; in assay [3], 3.48%; in assay [4], 8.41%; in assay [5] it was 42.5%; in assay [6], 46.7%. For the same molecule, the inhibition was determined as 102% in [7]; 58.5% in [8]; 80.5% in assay [9]; 40.8% in assay [10]; 83.7% in assay [11]; 6.36% in [12]. For the same molecule, the inhibition stood at 28% in assay [13]; 18% in assay [14]; 61% in assay [15]; 15.3% in assay [16]; 56.7% in [17]; 0.8% in [18]. In addition, the inhibition stood at 2.45% in [19] and 1.72% in assay [20].
As for `O=S(=O)(CCOCc1ccc(-c2ccc3ncnc(Nc4ccc(OCc5cccc(F)c5)c(Cl)c4)c3c2)o1)c1ccccc1`, the inhibition in assay [1] is 1.75%; in assay [2], 0.25%; in assay [3] it was 0.46%; in assay [4], 3.78%; in assay [5], 4.97%; in [6] it was 2.29%. For the same molecule, the inhibition in assay [7] was 2.76%; in [8], 4.07%; in [9] it was 6.29%; in [10] it was -0.59%; in [11] it was -2.84%; in assay [12], 0.35%. The inhibition was 4.69% in assay [13]; 4.26% in assay [14]; 5.68% in assay [15]; 0.17% in assay [16]; 3.76% in assay [17]; -0.59% in [18]. Moreover, the values for the inhibition in assay [19] and in [20] were 1.39% and 0.11%, respectively.
On to `c1ccc(Nc2ncc(-c3ccccc3)o2)cc1`, for which the inhibition in assay [1] came to 5.31%; in assay [2] it was 4.05%; in assay [3], 4.99%; in [4], 2.77%; in [5], 4.54%; in assay [6] it was 3.79%. Besides, the inhibition in assay [7] is 10.5%; in assay [8], 3.46%; in assay [9] it was 12.3%; in [10] it was 0.23%; in assay [11], 5.78%; in assay [12], 3.04%. The inhibition in assay [13] is 11.5%; in assay [14], 2.22%; in [15] it was 10.4%; in assay [16], 2.71%; in [17] it was 21.7%; in assay [18], 0.96%. Also, the results for the inhibition in assay [19] and in [20] were 3.74% and -0.17%, respectively.
